The results in this text go back to PubChem BioAssay (NCATS).

Results filed as inconclusive are left out. A number with no mark means an inactive call. Active and inactive are the calls of the source. The call rests on the fitted dose curve; in most records, active means well fitted curve in the direction sought with a large enough effect; inconclusive means small, poorly fitted or top-dose-only effect, or another doubt; inactive means no such curve, though single readings can be large; an effect the other way counts as inactive or inconclusive.

The nature of test [1]: HPAF-II 24hr Apoptosis Induction qHTS against the NCATS CANVASS Library (AID 1347356). Further: 0% is about no effect. In short, it runs like this:
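Luminescent caspase-3/7 signal (DEVD substrate, Caspase-Glo) served as read-out, taken 15 min after reagent addition to HPAF-II cells exposed 24 h to compounds.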
For orientation: In qHTS, concentration-response curves come from the screen itself.

Test [2] can be described thus: HEK293 18hr Apoptosis Induction qHTS against the NCATS CANVASS Library (AID 1347357). Further: 0% is about no effect. In short, it runs like this:
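Caspase-3/7 luminescence (DEVD substrate, Caspase-Glo) after 18 h compound exposure of HEK293 cells, 500 cells/well; 11-point series; doxorubicin titration as control.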

Test [3] is described as follows: HPAF-II 18hr Apoptosis Induction qHTS against the NCATS CANVASS Library (AID 1347360). Further: 0% is about no effect. The method, boiled down: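 Caspase-Glo 3/7 luminescence (DEVD substrate) after 15 min RT; HPAF-II, 500 cells/well, 18 h compound exposure at 37 degrees C, qHTS series; doxorubicin control 0.1nM - 4uM.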
Test [4] can be described thus: HEK293 12hr Apoptosis Induction qHTS against the NCATS CANVASS Library (AID 1347361). Further: 0% is about no effect. In short, it runs like this:
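500 HEK293 cells/well; cpds pin-transferred, 11-pt conc series; 12 h, 37 degrees C/5% CO2; Caspase-Glo 3/7 added, 15 min RT dark; luminescence.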

Test [5] relates to NAD(P)H diaphorase (Clostridium kluyveri). Nature of the test: Diaphorse counterscreen qHTS: Assay Interference Panel against the NCATS CANVASS Library (AID 1347362). Further: 0% is about no effect. The method, boiled down: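 Clostridium kluyveri diaphorase in PBS with 0.01% Tween-20 was preincubated 15 min at room temperature in the dark with compounds (11-point series). Resorufin fluorescence (ex 525/20, em 598/25) was read 5 min after adding resazurin/NADH.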
(The purpose of a counterscreen is to sort out artefacts and off-target activity.)

Test [6] in a line: KB-3-1 Cancer Cell Toxicity qHTS against the NCATS CANVASS Library (AID 1347366). Further: nearly all actives have a fitted effect of over 75% in size. Further: potency means the concentration at half of the fitted maximal effect. In short, it runs like this:
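500 KB-3-1 cells/well; compounds pin-transferred, 11-pnt series; 72 hr, 37C/5% CO2; CellTiter-Glo, 10 min RT; luminescence read-out.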

The nature of test [7]: MCF7 Cancer Cell Toxicity qHTS against the NCATS CANVASS Library (AID 1347369). The method, boiled down: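 Luminescent ATP signal (CellTiterGlo) served as the cytotoxicity read-out after MCF7 breast cancer cells had been incubated 72 hr at 37C with natural products in an 11-point titration.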
A short description of test [8]: qHTS for ATAD5 Antagonist screened against the NCATS CANVASS Library (AID 1347370). Further: nearly all actives have a fitted effect of over 65% in size. Further: potency means the concentration at half of the fitted maximal effect.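 On activity change, negative = inhibition: HEK293T cells carrying an ATAD5 luciferase reporter co-treated with 10 µM 5-fluorouridine; series mostly up to about 46 µM; on the % scale 0 is the no-effect control and ±100 the full control effect.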 The method, boiled down: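 HEK293T cells with stably integrated ATAD5-luciferase reporter, 2000/well, 5 h attachment; compounds plus 10 µM 5-fluorouridine, 16 h at 37 °C. Luciferase luminescence read, with CellTiter-Fluor viability read first.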
Test [9] in a line: J3T Cancer Cell Toxicity qHTS against the NCATS CANVASS Library (AID 1347371). Further: potency means the concentration at half of the fitted maximal effect.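 On activity change, negative = cytotoxicity: J3T is a canine glioma cancer cell line seeded at 500 cells per well; series mostly up to about 46 µM; on the % scale 0 is the no-effect control and ±100 the full control effect.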 The method, boiled down:
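Cells plated at 500 per well, compounds pin-transferred, plates incubated 72 hr at 37C, then CellTiterGlo added and luminescence read to measure ATP content.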

Test [10] addresses Nuclear receptor subfamily 1 group I member 3 (Homo sapiens) (UniProt Q14994). Nature of the test: qHTS for Constitutive Androstane Receptor (CAR) Antagonist screened against the NCATS CANVASS Library (AID 1347372). Further: potency means the concentration at half of the fitted maximal effect.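 On activity change, negative = inhibition: cells stimulated with 50 nM CITCO agonist so inhibition reflects antagonism; series mostly up to about 46 µM; on the % scale 0 is the no-effect control and ±100 the full control effect.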 The method, boiled down: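 HepG2 cells stably carrying hCAR and a CYP2B6-2.2kb luciferase reporter were exposed to compounds plus 50 nM CITCO for 24hr at 37C. CAR activity was read by ONE-Glo luminescence, with viability measured first by CellTiter-Fluor.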

For test [11] the target is unchanged. Nature of the test: qHTS for Constitutive Androstane Receptor (CAR) Agonist screened against the NCATS CANVASS Library (AID 1347373).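 Further: every well also contained 1.5 µM PK11195 alongside the test compound; 0% is about no effect.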 In short, it runs like this: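 HepG2-hCAR-CYP2B6 cells, 2500/well, attached 4hr; cpd + PK11195 1.5uM final; 24hr 37C 5% CO2. CellTiter-Fluor viability read, then ONE-Glo luminescence for CAR activation.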
Test [12] is described as follows: 10-beta competent E. coli microbial cell viability qHTS against the NCATS CANVASS Library (AID 1347376). Further: series mostly up to about 46 µM; 0% is about no effect. In short, it runs like this:
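E. coli 10-beta, 0.2 OD; cpds 11-pt; o/n 37C, 5% CO2; BacTiter-Glo 20 min RT; luminescence (ATP) = viable cells. Daunomycin ctrl.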

Test [13] is described as follows: qHTS for H2AX Agonists against the NCATS CANVASS Library (AID 1347378). Further: 0% is about no effect. In short, it runs like this: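 TR-FRET readout (ex 320 nm, em 665/620 nm ratio) of phospho-H2AX (S139) in CHO-K1 lysates. Cells treated 3 hr at 37C with compound titration, 0.76% DMSO; lysis 30 min, antibody detection 24 hr at RT.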
Test [14] is described as follows: qHTS for Inflammasome Signaling Inhibitors: IL-1-beta AlphaLISA screen against the NCATS CANVASS Library (AID 1347379).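 Further: human THP-1 cells primed with LPS then triggered with ATP.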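 On activity change, negative = inhibition: secreted IL-1B measured as AlphaLISA emission at 615 nm; on the % scale 0 is the no-effect control and ±100 the full control effect; lower signal means less IL-1B release which is the wanted effect.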 The method, boiled down: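 THP-1 cells pretreated 1 hr with compound (up to 57.5 uM final), then stimulated with LPS (250 ng/mL final) and ATP (1.25 mM final). Secreted IL-1B measured by AlphaLISA after 16 hr; glyburide as positive control.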

Test [15] is described as follows: Cytotoxicity qHTS for assessment of Hepg2 cells membrane integrity screened against the NCATS CANVASS Library (AID 1347387). In short, it runs like this:
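qHTS, 11-pt conc. series, 0.59 nM - 46 uM final; HepG2 2000 cells/well, overnight attachment; 5 hr compound exposure 37C/5% CO2; CytoTox-ONE, 10 min RT; fluorescence ex560/em590 = LDH from damaged membranes.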

The nature of test [16]: Secretion counterscreen for inhibitors of the SERCaMP assay screened against the NCATS CANVASS Library (AID 1347390).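 Further: light from luciferase secreted into medium read as a measure of general secretion.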 Further: potency means the concentration at half of the fitted maximal effect. On activity change, negative = inhibition: series mostly up to about 77 µM; on the % scale 0 is the no-effect control and ±100 the full control effect. In short, it runs like this: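 Luminescence from constitutively secreted GLuc in SH-SY5Y-GLuc STOP cells, read after coelenterazine addition, served as read-out. Compounds tested 0.001 - 77 uM for 20 h at 37C; Brefeldin A as positive control.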
A short description of test [17]: Vero-766 cells viability qHTS against the NCATS CANVASS Library: Counterscreen for Zika virus inhibition assay (AID 1347394). Further: nearly all actives have a fitted effect of over 60% in size. Further: potency means the concentration at half of the fitted maximal effect. The method, boiled down:
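CellTiter-Glo luminescence, lower signal indicating cytotoxicity. Vero 766 cells without Zika virus, 1000 cells/well, plated overnight, then treated 72 h at 37C across an 11-point series.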

Test [18] is described as follows: Viability qHTS for inhibitors of the SERCaMP assay screened against the NCATS CANVASS Library (AID 1347400). Further: nearly all actives have a fitted effect of over 70% in size. Further: potency means the concentration at half of the fitted maximal effect. In short, it runs like this: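 SH-SY5Y SERCaMP MJH297 cells, 1000/well; 4 h settle, 37C/5% CO2; pin-transferred cpds; 48 h; CellTiter-Glo lum. Pos ctrl bortezomib 0.0001 - 4.6 uM.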
A short description of test [19]: Redox Reaction Profiling qHTS: Assay Interference Panel against the NCATS CANVASS Library (AID 1347401). Further: potency means the concentration at half of the fitted maximal effect.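 On activation (redox signal): 100% = activation by 2 µM chloranil control.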 In short, it runs like this: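 Resazurin (5 uM) conversion to resorufin measured with 200 uM DTT in 50 mM HEPES pH 7.3, 50 mM NaCl. Compounds tested in 11-point qHTS series. Fluorescence (ex 525/em 598 nm) read before and after 15 min dark incubation.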
A short description of test [20]: U-118MG Cancer Cell Toxicity qHTS against the NCATS CANVASS Library (AID 1347351). The method, boiled down: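 Viability read-out: CellTiter-Glo luminescence after 72 h compound exposure at 37 °C/5% CO2. Cells plated at 1000/well, 4 h pre-incubation; 11-point titration. Bortezomib served as control.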

Nuclear receptor subfamily 1 group I member 3 (Homo sapiens), sequence (Q14994 whole entry, looked up): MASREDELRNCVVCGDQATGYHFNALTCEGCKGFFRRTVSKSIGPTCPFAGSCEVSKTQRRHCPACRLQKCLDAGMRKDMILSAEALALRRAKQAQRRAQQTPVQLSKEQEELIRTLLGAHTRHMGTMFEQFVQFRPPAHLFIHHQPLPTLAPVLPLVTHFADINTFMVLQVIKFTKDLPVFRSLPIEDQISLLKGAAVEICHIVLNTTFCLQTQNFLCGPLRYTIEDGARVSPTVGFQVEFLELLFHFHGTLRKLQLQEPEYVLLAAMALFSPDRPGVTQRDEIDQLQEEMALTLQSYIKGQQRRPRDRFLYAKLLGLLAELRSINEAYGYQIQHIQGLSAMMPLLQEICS

Take `COc1c(O)cc2c(c1O)C(=O)c1c(coc1C)C2=O`: the outcome in test [1], in [4], in test [12] and in test [15] was inactive. The Potency result in test [2], in test [3], in test [5], in test [6], in test [7] and in [8] was “inactive” throughout. Besides, the Potency entry in [9], in test [10], in test [11], in test [13], in test [14] and in [16] was “inactive” throughout. Moreover, the Potency result in test [17] and in [18] was “inactive” each time. In test [19], the Potency was 24.1 µM (active).

Regarding `COc1cc(C2OCC3C(c4ccc(O)c(OC)c4)OCC23)ccc1O` (centres undefined), the activity change, negative = cytotoxicity in [20] is -4.99% [at 7.64 µM]; in test [7], -7.78% [at 9.17 µM]; in [9], 0.397% [at 9.19 µM]; in test [18], -10.2% [at 18.4 µM]. For the same compound, the caspase activation in test [1] was 1.94% [at 9.19 µM]; in [2], 1.93% [at 9.19 µM]; in test [3], -1.71% [at 9.19 µM]; in test [4], 3.13% [at 9.19 µM]. The activity change, negative = inhibition in test [5] is 1.68% [at 11.5 µM]; in test [8], -9.99% [at 9.19 µM]; in test [10] it was 9.55% [at 9.19 µM]; in test [16], 27.5% [at 15.3 µM]. Moreover, the outcome in [6] is “inactive [at 9.19 µM]”. The activation in [11] was 1.13% [at 9.19 µM]; in test [13] it was -3.74% [at 15.3 µM]. Also, the activity change, negative = cytotoxic in test [12] was -5.45% [at 9.19 µM]; in test [17], -3.52% [at 9.19 µM]. Moreover, the cytotoxicity (LDH release) in test [15] was 0.144 [at 9.19 µM]. Besides, the activation (redox signal) in test [19] was -17.9% [at 11.4 µM].

`C[C@]12CC[C@]3(C1)[C@H](CC2=O)C[C@@H](OC(=O)c1ccccc1)[C@H]1[C@](C)(C(=O)O)CCC[C@@]13C`: the Potency result in [20], in test [2], in test [3], in test [5], in [7] and in test [8] was “inactive” throughout. The Potency entry in test [9], in [11], in test [13], in [14] and in test [19] was “inactive” in each case. The outcome in [1], in [4], in [12] and in [15] was inactive. In addition, the results for the Potency in [6] and in [17] were 18.7 µM (active) and 6.6 µM (active), respectively.

Turning to `C/C(=C\[C@H](C)C(=O)/C=C/CC1CC(=O)NC(=O)C1)[C@@H]1OC(=O)/C=C/CC/C=C/C[C@@H](O)[C@@H]1C`, the compound was called inactive in test [1], in test [4], in test [12] and in test [15]. In addition, the Potency entry in test [2], in test [3], in test [5], in [11] and in [17] was “inactive” throughout. Also, the Potency in test [6] is 11.8 µM (active); in test [8], 3.31 µM (active); in test [9], 3.72 µM (active); in [10], 18.6 µM (active); in [14], 6.11 µM (active); in test [16] it was 10.8 µM (active). For the same compound, the Potency in test [18] is 17 µM (active).

For `C=C[C@](Cl)(CBr)CCC=C(C)C`, the Potency result in test [20], in test [2], in test [3], in [5], in test [6] and in [7] was “inactive” in each case. Besides, the Potency entry in test [8], in test [9], in test [10], in test [11], in [13] and in test [16] was “inactive” throughout. Further, the Potency result in test [17], in [18] and in test [19] was “inactive” each time. Also, the compound was classed as inactive in [1], in test [4] and in test [15].
